Hits are enriched below; roughly 10% of the tested compounds scored in any of these assays.
hNpr1 antagonist: human Npr1 receptor antagonism; actives 1.6% (n = 76,000); Potency, µM (series often up to 46.3 µM), for the others: at the top dose activity change, negative = inhibition, most hits filed as inhibitors; HEK293 hNpr1 GloSensor cGMP, ANP-stimulated luminescence; P16066; calls by dose curve; note: % is set by controls: 0 for no effect and ±100 for the full control effect; nearly all actives have a fitted effect of over 60% in size
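Compound pre-incubated 30 min at room temperature on GloSensor-loaded HEK293 cells stably carrying hNpr1 and the pGS-40F cGMP biosensor. Stimulation uses hNppA at 0.1 nM final; luminescence is taken at baseline and 20 min post-agonist.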
Luciferase inh: inhibitors of firefly (Photinus pyralis) luciferase. P08659. purified P. pyralis luciferase, luminescence, biochemical. Potency, µM (doses to about 115 µM), most hits filed as inhibitors. actives 2.5% (n = 76,000); note: % is set by controls: 0 for no effect and ±100 for the full control effect; nearly all actives have a fitted effect of over 65% in size
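FLuc 10nM, D-luciferin 10uM, ATP 10uM, Mg acetate 10mM, Tris acetate pH 7.5, Tween/BSA; cpd qHTS; enzyme added last; CCD luminescence.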
3T3 cytotox: kills NIH 3T3 cells | actives 4.3% (n = 94,000) | Potency, µM (top dose mostly 96.7 µM), inactives show at the top dose activity change, negative = cytotoxicity, hits mostly inhibitors | NIH 3T3 viability, CellTiter-Glo ATP luminescence, 48-72 h; note: % is set by controls: 0 for no effect and ±100 for the full control effect; nearly all actives have a fitted effect of over 55% in size
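Luminescent ATP readout (CellTiter-Glo, 10 min RT) after 48 or 72 hr compound exposure of NIH 3T3 cells seeded at 400 cells/well in 1536-well format; quantitative HTS.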
HEK293 tox: HEK 293 cell cytotoxicity | actives 6.6% (n = 94,000) | HEK 293 viability, ATP luminescence (CellTiter-Glo), 48-72 h | Potency, µM (series often up to 115 µM), for inactives: at the top dose activity change, negative = cytotoxicity, usual class: inhibitors; note: % is set by controls: 0 for no effect and ±100 for the full control effect; nearly all actives have a fitted effect of over 60% in size
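Read-out: CellTiter-Glo ATP luminescence. Cells: HEK 293, 250 cells/well. Exposure: 48 or 72 hr, 37 degree Celsius.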
GPT2 inhibitor: blocks human glutamate pyruvate transaminase 2; Recombinant GPT2, coupled pyruvate oxidase/HRP Amplex Red fluorescence; Potency, µM (highest dose often 57.7 µM), without a hit: at the highest dose activity change, negative = inhibition, usual class: inhibitors; actives 0.25% (n = 100,000); AID 1671188; note: % is set by controls: 0 for no effect and ±100 for the full control effect; nearly all actives have a fitted effect of over 60% in size
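Inhibition is scored from Amplex Red fluorescence generated when pyruvate oxidase and HRP act on pyruvate released by GPT2. Reactions contain 10ng/uL enzyme, 250uM a-KG and 2mM L-alanine and run 30 min at room temperature.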
NPR1 antag cnf: hNpr1 antagonism, confirmation assay; actives 76% (n = 1,400); shares compounds with hNpr1 antagonist; Potency, µM (series often up to 57.6 µM), for the others: top-dose activity change, negative = inhibition, hits mostly inhibitors; AID 1347044; HEK293 hNpr1 cGMP GloSensor luminescence, ANP-stimulated; calls by dose curve; note: nearly all actives have a fitted effect of over 70% in size
Npr2 selectivity: antagonizes human Npr2, subtype selectivity check; shares compounds with hNpr1 antagonist; HEK293 hNpr2 GloSensor cGMP luminescence, CNP-stimulated; Potency, µM (top dose mostly 57.6 µM), for inactives: at the highest dose activity change, negative = inhibition, hits mostly inhibitors; actives 67% (n = 1,400); calls by dose curve; note: nearly all actives have a fitted effect of over 70% in size
FLuc inh counter: FLuc enzyme inhibition, Npr1 counter-screen. shares compounds with hNpr1 antagonist. actives 0.7% (n = 1,400). purified FLuc enzyme, luminescence, Km substrate. Potency, µM (series often up to 57.6 µM), for inactives: top-dose activity change, negative = inhibition, usual class: inhibitors; note: 0% is about no effect
GloSensor ctrl: control cell line activity, Npr1 antagonist counter-screen; Potency, µM (series often up to 57.6 µM), for inactives: at the highest dose activity change, negative = inhibition, hits mostly inhibitors; shares compounds with hNpr1 antagonist; actives 69% (n = 1,400); HEK293 GloSensor cGMP, SNP-stimulated, luminescence; calls by dose curve; note: % is set by controls: 0 for no effect and ±100 for the full control effect; nearly all actives have a fitted effect of over 70% in size
* hit, by the source's call; i = inactive; ? = inconclusive; . = no result given; [ ] = dose if it differs, or a comment. Unless noted, calls come from the whole dose curve; as a rule, active = well fitted curve in the direction sought with a large enough effect; inconclusive = small, poorly fitted or top-dose-only effect, or another doubt; inactive = no such curve, though single readings can be large; an effect the other way counts as inactive or inconclusive. Potency is the fitted concentration of half-maximal effect.

SMILES | hNpr1 antagonist | Luciferase inh | 3T3 cytotox | HEK293 tox | GPT2 inhibitor | NPR1 antag cnf | Npr2 selectivity | FLuc inh counter | GloSensor ctrl
c1csc(-c2ccnc(N[C@H]3CO[C@H]4[C@@H]3OC[C@@H]4NCC3CCCCC3)n2)c1 | 7.94µM* | i | 31.6µM* | ? | -19.5%[88.5 µM] | 11.1µM* | 17.7µM* | 1.0%[86.2 µM] | 9.94µM*
Cc1ccc(CNC(=O)c2ccc3c(c2)CN(Cc2ccc(N(C)C)cc2)CCO3)cc1 | 11.2µM* | i | ? | ? | -0.2% | 24.3µM* | 27.3µM* | 1.6% | 27.3µM*
COc1ccc(CN2C=C(C(=O)OCc3noc(-c4ccc(C)cc4)n3)C(C)=NS2(=O)=O)cc1 | 10µM* | i | ? | -26.7% | i | 15.3µM* | 13.7µM* | -0.2% | 12.2µM*
O=C(c1ccc(Cl)cc1Cl)N1CCN(c2cc(-c3cccs3)[nH]n2)CC1 | 10µM* | i | 8.91µM* | 44.7µM* | -6.0% | 24.3µM* | 19.3µM* | 1.2% | 21.7µM*
Cn1c([C@H]2CCN(Cc3ccc4c(c3)OCO4)C2)nc2ccccc21 | -10.8%[70.6 µM] | i | ? | ? | -23.5%[88.5 µM] | . | . | . | .
Cc1c(C(C)NC(=O)c2cc(CC(C)C)nn2C)cnn1-c1ccccc1 (stereo unspecified) | 0.282µM* | i | -41.9% | -80.8% | -0.1% | 0.432µM* | 0.485µM* | 0.0% | 0.432µM*
COCCNc1cc(-c2ccc(Cl)cc2)nc2c(C)noc12 | -0.1%[70.6 µM] | i | ? | ? | -14.2%[88.5 µM] | . | . | . | .
Cn1ncc2c(C(=O)NCC(F)(F)F)cc(C(C)(C)C)nc21 | . | . | ? | ? | i | . | . | . | .
CC(C)c1ccc(CC(=O)N2CCCc3ncc(C(=O)Nc4ccccn4)cc32)cc1 | 20µM* | i | 100µM* | 31.6µM* | -6.3%[88.5 µM] | 11.1µM* | 17.7µM* | -1.1%[86.2 µM] | 11.1µM*
COc1ccc(CN2C[C@H]3CN(Cc4ccc([N+](=O)[O-])cc4)CCN3C2=O)cc1 | 22.4µM* | i | ? | ? | -1.5%[88.5 µM] | 15.7µM* | 17.7µM* | -0.3%[86.2 µM] | 15.7µM*
O=C(c1cc(-c2ccsc2)c2nncn2n1)N1CCCC1 | . | . | -31.5%[138 µM] | -11.4%[172 µM] | i | . | . | . | .
CC(=O)NC1CCN(c2ccc3nnc(-c4ccccc4)n3n2)C1 (stereo unspecified) | . | . | -16.2%[138 µM] | 1.1%[172 µM] | . | . | . | . | .
CN1C[C@@H](NC(=O)c2ccc3ccccc3c2)C[C@H]1c1nc(-c2ccc3c(c2)OCO3)no1 | -10.6% | i | -20.4% | ? | -1.9% | . | . | . | .
Cn1ncc2c(C(=O)N3CCCC3)cc(-c3ccccc3)nc21 | . | . | -28.4%[138 µM] | ? | i | . | . | . | .
COc1ccc(-c2cc(N3CCN(C(=O)c4ccc(OC)cc4OC)CC3)n[nH]2)cc1 | ? | i | ? | ? | i | 27.3µM* | 21.7µM* | -1.4% | 21.7µM*
COc1ccc(-c2cc(N3CCN(C(=O)Cc4ccc(Br)cc4)CC3)n[nH]2)cc1 | ? | i | i | 0.6% | -3.4% | . | . | . | .
Cc1ccc(NC(=O)N2CCC3(CC2)CC(Cc2nc(-c4ccccc4)no2)CCO3)cc1C (stereo unspecified) | 10µM* | i | ? | ? | -20.5% | 12.2µM* | 15.3µM* | -5.6% | 12.2µM*
